According to PubChem BioAssay:
Values joined by “and” are separate entries in the source; they are usually repeats but may differ in a detail not shown here. Equal entries are not always repeated. A structure can be active in one record and inactive in another. Active and inactive are the calls of the source.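 Rule for the calls, unless noted: active = compounds whose cell count with miR-34 switched on is under 0.7 times the count with it off; inactive = the rest.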

What was measured:
[1] = EMT-state selective cytotoxicity in co-culture – imaging, PC-3E GFP, TEM4-18 mCherry, primary screen (AID 1345086;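 active = compounds killing one labelled cell type while sparing the other, by normalised counts and ratio limits, not self-fluorescent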;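 for all read-outs here: cells exposed to compound for 72 h before imaging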;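 for red/green cell ratio (normalised): normalised mesenchymal count divided by normalised epithelial count so high means epithelial killing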); settings: PC-3E GFP / TEM4-18 mCherry co-culture, imaging cell counts, at 1 µM; for red/green cell ratio (normalised): actives lie on both sides, counts scaled to control wells, 1 = unselective
[2] = viability loss with induced miR-34 in A549 – imaging, A549 dox-inducible miR-34, nuclei and caspase counts, primary screen (AID 1347080); settings: A549 miR-34 inducible, Hoechst nuclei count, 48 h
[3] = blockers of cellular phospholipid synthesis – cell-based, LOPAC library, screen 4, primary screen (AID 1347384; call rule not given here); settings: animal cells, phospholipid biosynthesis inhibition screen; at 10 µM
[4] = MELAS cybrid and Rieske KO viability enhancers – cell-based, MELAS cybrids, Rieske KO mouse fibroblasts, CellTiter-Glo, primary screen (AID 1508586;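 active = mean z-score across replicates of 1.96 or higher in either the MELAS or the Rieske mutant cell line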;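 note: z relative to plate mean and SD of compound and empty wells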); settings: low glucose
[5] = measured here: epithelial PC-3E GFP cell survival
[6] = measured here: mesenchymal TEM4-18 mCherry cell survival
[7] = stronger effect = lower value, cell number ratio, induced over uninduced
[8] = measured here: relative caspase fold change +Dox/-Dox
[9] = measured here: total cells with miR-34 induction, stronger effect = lower value
[10] = measured here: total cells without miR-34 induction
[11] = MELAS cybrid survival, CellTiter-Glo 48 h, stronger effect = higher value
[12] = Rieske KO mouse fibroblast survival, CellTiter-Glo 72 h

| SMILES | red/green cell ratio (normalised) [1] | normalised cell number [1, 5] | normalised cell number [1, 6] | fold change [2, 7] | fold change [2, 8] | cell count [2, 9] | cell count [2, 10] | outcome [3] | z-score [4, 11] | z-score [4, 12] |
| --- | --- | --- | --- | --- | --- | --- | --- | --- | --- | --- |
| C[C@](N)(Cc1ccc(O)cc1)C(=O)O | 0.89 (inactive) | 1.18 | 1.05 | 1.06 (inactive) | 0.881 | 10300 | 9680 | inactive |  |  |
| CC(N)CCCC(C)(C)O (stereo not given) | 0.95 (inactive) | 0.99 | 0.93 | 0.926 (inactive) | 1.29 | 8630 | 9320 |  | 0.045 (inactive) | 0.396 |
| CC(C(=O)O)c1ccc(C(=O)c2cccs2)cc1 (stereo not given) | 1.06 (inactive) | 0.96 | 1.02 | 0.842 (inactive) and 0.947 (inactive) and 0.9 (inactive) | 1.16 and 0.84 and 2.46 | 9210 and 7840 and 11900 | 10900 and 8270 and 13200 |  | 0.0275 (inactive) and 0.475 (inactive) | -0.115 and -0.0807 |
| O=c1cc[nH]c(=S)[nH]1 | 0.81 (inactive) | 1.32 | 1.07 | 0.917 (inactive) | 0.54 | 7500 | 8180 |  | -0.297 (inactive) | -0.0433 |
| Cc1cc(NC(=O)C2=C(O)c3ccccc3S(=O)(=O)N2C)no1 | 0.87 (inactive) | 0.97 | 0.84 | 0.901 (inactive) and 0.859 (inactive) | 1.1 and 2.9 | 8700 and 11400 | 9660 and 13300 |  | 0.335 (inactive) | 0.203 |
| COc1cc2c3cc1Oc1cc(ccc1O)C[C@@H]1c4c(cc(OC)c(O)c4Oc4ccc(cc4)C[C@@H]3N(C)CC2)CC[N+]1(C)C | 0.97 (inactive) | 1.08 | 1.05 | 0.869 (inactive) and 0.934 (inactive) | 2.84 and 1.19 | 11500 and 10000 | 13300 and 10700 |  | -0.392 (inactive) | -0.225 |
| Cc1cc(C)nc(NS(=O)(=O)c2ccc(N)cc2)n1 | 1.29 (inactive) | 1.02 | 1.31 | 0.847 (inactive) and 0.927 (inactive) and 0.901 (inactive) | 1.07 and 0.872 and 2.46 | 9060 and 8070 and 10900 | 10700 and 8710 and 12100 |  | -0.0833 (inactive) and 0.863 (inactive) | -0.156 and 0.665 |
| C=C1c2cccc(O)c2C(O)=C2C(=O)[C@]3(O)C(O)=C(C(N)=O)C(=O)[C@@H](N(C)C)[C@@H]3[C@@H](O)[C@H]12 | 0.93 (inactive) | 0.85 | 0.79 | 0.869 (inactive) and 0.999 (inactive) | 1.25 and 1.82 | 7110 and 11900 | 8180 and 11900 |  | 0.00753 (inactive) | -2.31 |
| COc1ccc(C(=O)c2ccccc2)c(O)c1 | 0.94 (inactive) | 1.15 | 1.08 | 0.864 (inactive) and 0.859 (inactive) | 1.19 and 0.952 | 7820 and 11100 | 9050 and 12900 |  | -0.0705 (inactive) | -1.09 |
| CCn1cc(C(=O)O)c(=O)c2cnc(N3CCNCC3)nc21 | 1.01 (inactive) | 0.76 | 0.77 | 0.922 (inactive) | 1.25 | 9710 | 10500 |  | 0.675 (inactive) | 0.0409 |
| O=C(OCC(O)CO)c1ccccc1Nc1ccnc2cc(Cl)ccc12 (stereo not given) | 0.94 (inactive) | 0.84 | 0.79 | 0.91 (inactive) | 1.28 | 8940 | 9820 |  | 1.77 (inactive) | 0.884 |
| Nc1ccc(S(=O)(=O)Nc2nccs2)cc1 | 1.36 (inactive) | 0.91 | 1.24 | 0.93 (inactive) and 0.957 (inactive) and 0.871 (inactive) | 1.04 and 0.824 and 4.44 | 8630 and 7440 and 10900 | 9270 and 7780 and 12500 |  | -0.000944 (inactive) and 0.344 (inactive) | -0.264 and 0.18 |
| O=C(O)c1ccccc1OP(=O)(O)O | 0.9 (inactive) | 1.17 | 1.05 | 0.878 (inactive) | 1.05 | 9100 | 10400 |  | 0.629 (inactive) | -0.238 |
| CCN(CC)C(=O)N1CCN(C)CC1 | 1.18 (inactive) | 1.2 | 1.42 | 0.919 (inactive) and 0.923 (inactive) and 0.836 (inactive) | 1.19 and 0.187 and 0.88 | 8740 and 9030 and 11300 | 9520 and 9780 and 13500 |  | 0.833 (inactive) and 0.0717 (inactive) | -0.23 and -0.00609 |
| NC(N)=NCCN1CCCCCCC1 | 1.06 (inactive) | 1.17 | 1.23 | 0.903 (inactive) and 0.92 (inactive) | 1.86 and 0.829 | 8660 and 10700 | 9590 and 11600 |  | -0.808 (inactive) | 0.402 |
| CCOC(=O)NNc1nncc2ccccc12 | 0.96 (inactive) | 0.94 | 0.9 | 0.882 (inactive) | 0.778 | 8120 | 9200 |  | -0.647 (inactive) | -0.171 |
| O=C1c2cccc(O)c2C(=O)c2c(O)cccc21 | 1.24 (inactive) | 1.22 | 1.51 | 0.868 (inactive) | 4.67 | 9530 | 11000 |  | 0.3 (inactive) | 0.397 |

| SMILES | red/green cell ratio (normalised) [1] | normalised cell number [1, 5] | normalised cell number [1, 6] | fold change [2, 7] | fold change [2, 8] | cell count [2, 9] | cell count [2, 10] | outcome [3] | z-score [4, 11] | z-score [4, 12] |
| --- | --- | --- | --- | --- | --- | --- | --- | --- | --- | --- |
| Cc1c(N(C)CS(=O)(=O)O)c(=O)n(-c2ccccc2)n1C | 1.09 (inactive) | 1.23 | 1.35 | 0.886 (inactive) and 0.92 (inactive) | 1.09 and 6.36 | 8550 and 11500 | 9640 and 12500 |  | -1.12 (inactive) | -0.298 |
| O=C(O)P(=O)(O)O | 0.82 (inactive) | 1.21 | 0.99 | 0.897 (inactive) and 0.894 (inactive) | 0.852 and 3.28 | 8080 and 11700 | 9010 and 13100 |  | -0.331 (inactive) | -0.123 |
| CN1CCOC(c2ccccc2)c2ccccc2C1 (stereo not given) | 1.19 (inactive) | 0.43 | 0.51 | 0.979 (inactive) and 0.925 (inactive) | 1.1 and 3.08 | 8830 and 11200 | 9020 and 12100 |  | 0.332 (inactive) | 0.617 |
| CN1CCN(C(c2ccccc2)c2ccccc2)CC1 | 1.46 (inactive) | 1.05 | 1.54 | 0.854 (inactive) and 1.14 (inactive) and 0.917 (inactive) | 1.3 and 0.825 and 1.5 | 8120 and 9280 and 11100 | 9500 and 8140 and 12100 |  | -0.157 (inactive) and 0.0064 (inactive) | -0.181 and 0.467 |
| CCCCC(CC)CN=C(N)NC(N)=NCCCCCCN=C(N)NC(N)=NCC(CC)CCCC (stereo not given) | 0.85 (inactive) | 1.19 | 1.01 | 0.778 (inactive) | 1.43 | 389 | 500 |  | -2.81 | 8.3 |
| CCN(CC)CCOC(=O)C(c1ccccc1)c1ccccc1 | 1.2 (inactive) | 1.02 | 1.22 | 0.854 (inactive) and 1.02 (inactive) and 0.902 (inactive) | 1.3 and 0.648 and 3.67 | 8150 and 4320 and 11300 | 9550 and 4250 and 12500 |  | -0.171 (inactive) and -1.08 (inactive) | 0.0167 and -0.106 |
| CCCCOc1ccc(OCCCN2CCOCC2)cc1 | 0.85 (inactive) | 1.15 | 0.98 | 0.766 (inactive) and 0.863 (inactive) and 0.924 (inactive) | 1.42 and 1.47 and 3.29 | 7600 and 7830 and 11600 | 9930 and 9070 and 12500 |  | -0.0227 (inactive) and 0.258 (inactive) | -0.168 and -0.646 |
| CCCCOc1cc(C(=O)NCCN(CC)CC)c2ccccc2n1 | 0.94 (inactive) | 1.33 | 1.25 | 0.83 (inactive) and 0.969 (inactive) and 0.813 (inactive) | 0.865 and 0.646 and 1.83 | 7720 and 7790 and 10400 | 9300 and 8040 and 12800 |  | -0.328 (inactive) and -0.63 (inactive) | -0.208 and 0.449 |
| Cn1c(=O)c2c(ncn2CCO)n(C)c1=O | 1.06 (inactive) | 0.95 | 1.01 | 0.968 (inactive) | 1.24 | 8860 | 9160 |  | -0.0698 (inactive) | -0.0506 |
| COc1cc(C(=O)NCc2ccc(OCCN(C)C)cc2)cc(OC)c1OC | 0.88 (inactive) | 1.34 | 1.18 | 0.938 (inactive) and 0.925 (inactive) and 0.912 (inactive) | 0.8 and 0.443 and 2.44 | 8110 and 8000 and 11800 | 8650 and 12900 |  | 3.55 (active) and 0.307 (inactive) | -0.723 and -0.201 |
| COc1ccc(NS(=O)(=O)c2ccc(N)cc2)nn1 | 1.05 (inactive) | 0.94 | 0.98 | 0.86 (inactive) and 0.96 (inactive) and 0.867 (inactive) | 1.18 and 0.826 and 3.5 | 7560 and 8690 and 11000 | 8780 and 9050 and 12700 |  | -0.236 (inactive) and -0.537 (inactive) | -0.178 and -1.12 |
| CCCCOC(=O)c1ccc(N)cc1 | 1.07 (inactive) | 0.97 | 1.04 | 0.764 (inactive) and 0.971 (inactive) | 1.56 and 1.88 | 6730 and 8980 | 8820 and 9260 |  | 0.902 (inactive) | -0.282 |
| CCCc1ncc(C[n+]2ccccc2C)c(N)n1 | 0.95 (inactive) | 1.35 | 1.28 | 0.899 (inactive) and 0.934 (inactive) and 0.817 (inactive) | 1.48 and 1.05 and 2.66 | 8050 and 8570 and 10100 | 8960 and 9180 and 12400 |  | -0.137 (inactive) and -0.369 (inactive) | -0.2 and 0.188 |
| CCOc1ccc(Cc2nccc3cc(OCC)c(OCC)cc23)cc1OCC | 0.88 (inactive) | 1 | 0.88 | 0.917 (inactive) | 1.32 | 5900 | 6440 |  | 0.91 (inactive) | 1.27 |
| Cc1c(NC(=O)c2cccnc2)c(=O)n(-c2ccccc2)n1C | 1.04 (inactive) | 1.05 | 1.09 | 0.892 (inactive) | 1.07 | 8460 | 9480 |  | 0.707 (inactive) | 0.58 |
| CC(=O)Oc1cccc2c1C(=O)c1c(OC(C)=O)cc(C(=O)O)cc1C2=O | 0.93 (inactive) | 1.07 | 0.99 | 0.904 (inactive) | 2.1 | 8090 | 8950 |  | -0.263 (inactive) and -0.828 (inactive) | -0.165 and -1.06 |
| CO[C@]12C[C@@H](COC(=O)c3cncc(Br)c3)CN(C)[C@@H]1Cc1cn(C)c3cccc2c13 | 1.03 (inactive) | 0.95 | 0.99 | 0.861 (inactive) and 0.885 (inactive) and 0.895 (inactive) | 1.4 and 2.61 and 0.782 | 8590 and 11400 and 9340 | 9980 and 12900 and 10400 |  | 0.949 (inactive) and 0.883 (inactive) | 0.302 and 0.698 |
